Reference: PubChem BioAssay (NCATS)
Inconclusive results are not listed. Activity calls are given as the source filed them. Calls follow the shape of the dose curve; as a rule, active = well fitted curve in the direction sought with a large enough effect; inconclusive = small, poorly fitted or top-dose-only effect, or another doubt; inactive = no such curve, though single readings can be large; an effect the other way counts as inactive or inconclusive.

Key:
[1] = BET inhibitor-based combinations targeting novel dependencies in MECOM-rearranged (r) AML: MV-4-11 cell line (AID 2202233); also: nearly all actives have a fitted effect of over 45% in size
In short: (§1)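 Activity is given as area under the curve and as Z-AUC, mean-centred within each cell line. It comes from 11-point dose curves normalized to DMSO and empty wells. CellTiter-Glo luminescence was read after 48 hr drug exposure of 500 cells/well.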

[2] = BET inhibitor-based combinations targeting novel dependencies in MECOM-rearranged (r) AML: HNT-34 cell line (AID 2202234); also: nearly all actives have a fitted effect of over 35% in size
In short: as §1

[3] = BET inhibitor-based combinations targeting novel dependencies in MECOM-rearranged (r) AML: AML-191 cell line (AID 2202236; also: nearly all actives have a fitted effect of over 35% in size)
In short: (§2)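 Cells were plated at 500 per well and exposed to an 11-point dose series of each drug for 48 hr. Viability was measured by CellTiter-Glo luminescence, normalized to DMSO and empty-well controls, and summarized as AUC and per-cell-line Z-AUC.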

[4] = BET inhibitor-based combinations targeting novel dependencies in MECOM-rearranged (r) AML: AML-194 cell line (AID 2202237; also: nearly all actives have a fitted effect of over 40% in size)
In short: as §2

[5] = BET inhibitor-based combinations targeting novel dependencies in MECOM-rearranged (r) AML: UCSD-AML1 cell line (AID 2202235); also: nearly all actives have a fitted effect of over 40% in size
In short: as §1
Potency is read from the fitted curve at half-maximal effect.

SMILES | Potency [1] | Potency [2] | Potency [3] | Potency [4] | Potency [5]
O=c1oc2c(C3OCCCO3)c(O)ccc2c2c1CNCC2 | inactive | inactive | 18.6 µM (active) | inactive | –
CCNC(=O)Nc1ccc(Oc2ncnc(N)c2/C=N/OC)cc1Cl | 18.6 µM (active) | 20.9 µM (active) | 16.6 µM (active) | 23.5 µM (active) | 23.5 µM (active)
CNC(=O)[C@@H](NC(=O)[C@H](CC(C)C)[C@H](O)C(=O)NO)C(C)(C)C | 16.6 µM (active) | 14.8 µM (active) | – | – | inactive
Cc1ccc(Nc2cc(N[C@@H]3CCCC[C@@H]3N)nnc2C(N)=O)nc1C | 3.72 µM (active) | 16.6 µM (active) | 18.6 µM (active) | 20.9 µM (active) | –
COc1c(Nc2ncc(Cl)c(N[C@H]3[C@H](C(N)=O)[C@@H]4C=C[C@@H]3C4)n2)ccc2c1CCC(N1CCOCC1)CC2 (some centres not stated) | 0.525 µM (active) | – | 18.6 µM (active) | inactive | inactive
CN[C@@H]1C[C@H]2O[C@@](C)([C@@H]1OC)n1c3ccccc3c3c4c(c5c6ccccc6n2c5c31)C(=O)N[C@H]4O | 0.0215 µM (active) | 0.428 µM (active) | 0.605 µM (active) | 0.382 µM (active) | 0.135 µM (active)
COc1ccc2[nH]c(C(=O)N3CCC(CC(C)(C)O)CC3)cc2c1 | inactive | inactive | – | inactive | inactive
CNC(=O)c1ccc(N2C(=S)N(c3ccc(C#N)c(C(F)(F)F)c3)C(=O)C2(C)C)cc1F | 18.6 µM (active) | – | inactive | inactive | inactive
COc1ccc(C2=N[C@H](c3ccc(Cl)cc3)[C@H](c3ccc(Cl)cc3)N2C(=O)N2CCNC(=O)C2)c(OC(C)C)c1 | 23.5 µM (active) | 23.5 µM (active) | 26.3 µM (active) | – | inactive
Cc1c(CN2CCN(C(=O)[C@H](C)O)CC2)sc2c(N3CCOCC3)nc(-c3cnc(N)nc3)nc12 | 0.525 µM (active) | – | – | – | 0.0525 µM (active)
Cc1ccc(-c2nc(N)nc3c2nnn3Cc2cccc(CO[C@H]3CCOC3)n2)o1 | inactive | inactive | – | inactive | inactive
CCN1C(=O)CNc2ncc(-c3ccc(-c4ncn[nH]4)nc3C)nc21 | 1.66 µM (active) | 2.09 µM (active) | – | – | 0.186 µM (active)
O=C(Nc1ccc(OC(F)(F)Cl)cc1)c1cnc(N2CC[C@@H](O)C2)c(-c2ccn[nH]2)c1 | 20.9 µM (active) | 0.0105 µM (active) | – | 18.6 µM (active) | inactive
C[C@@H](O)[C@@H](C)Oc1nc(Nc2ccc(S(=N)(=O)C3CC3)cc2)ncc1C(F)(F)F (some centres not stated) | 14.8 µM (active) | 16.6 µM (active) | 18.6 µM (active) | 16.6 µM (active) | 20.9 µM (active)
Cc1ccc(NC(=O)[C@H]2CCCN(C(=O)c3c(C)cccc3F)[C@H]2c2ccc(NC3CCCC3)cc2)cc1C(F)(F)F | inactive | 9.34 µM (active) | inactive | inactive | inactive
CCS(=O)(=O)c1ccc2oc(-c3ccc4ccccc4c3)nc2c1 | – | inactive | – | – | –
Cc1c(O)cccc1C(=O)NC(CSc1ccccc1)C(O)CN1CC2CCCCC2CC1C(=O)NC(C)(C)C (configuration not stated) | – | – | – | 26.3 µM (active) | –
CCOc1cc(CC(=O)N[C@@H](CC(C)C)c2ccccc2N2CCCCC2)ccc1C(=O)O | – | inactive | inactive | – | inactive
CCN(CC)C(=O)Cc1csc(NS(=O)(=O)c2cccc(Cl)c2C)n1 | – | inactive | – | inactive | inactive
CN1C(=O)N(c2cc(Cl)cc(Cl)c2)C(=O)[C@]12CN(Cc1cc(C(=O)O)cs1)C[C@H]2c1ccc(C#N)cc1 | – | inactive | – | inactive | inactive
CC[C@H](C)[C@@H]([C@@H](CC(=O)N1CCC[C@H]1[C@H](OC)[C@@H](C)C(=O)N[C@@H](Cc1ccccc1)c1nccs1)OC)N(C)C(=O)[C@@H](NC(=O)[C@H](C(C)C)N(C)C)C(C)C | – | inactive | inactive | inactive | –
O=C1NC(=O)/C(=C\c2ccc(-c3ccc(F)cc3)o2)S1 | inactive | – | inactive | inactive | –
CNC(=O)c1c(C)oc2cc(Oc3ncnc4cc(OC)c(OC)cc34)ccc12 | – | inactive | inactive | – | inactive
Clc1cc(Cl)cc(CNc2ncncc2-c2ccc3c(c2)OCO3)c1 | 23.5 µM (active) | – | – | 26.3 µM (active) | inactive
O=S(=O)(c1cccc2cnccc12)N1CCCNCC1 | – | inactive | inactive | – | –
COc1ccc2c(c1)[C@]1(C[C@H]1c1ccc3c(/C=C/c4ccc(CN5C[C@@H](C)O[C@@H](C)C5)cc4)n[nH]c3c1)C(=O)N2 | – | 1.32 µM (active) | 0.417 µM (active) | 0.132 µM (active) | 18.6 µM (active)
C/C=C/C[C@@H](C)C(=O)[C@H]1C(=O)N[C@@H](C(C)C)C(=O)N(C)CC(=O)N(C)[C@@H](CC(C)C)C(=O)N[C@@H](C(C)C)C(=O)N(C)[C@@H](CC(C)C)C(=O)N[C@@H](C)C(=O)N[C@H](C)C(=O)N(C)[C@@H](CC(C)C)C(=O)N(C)[C@@H](CC(C)C)C(=O)N(C)[C@@H](C(C)C)C(=O)N1C | 8.11 µM (active) | – | 9.1 µM (active) | 10.2 µM (active) | –
